According to PubChem BioAssay (NCI):
“And” between values parts separate entries of the source, which are not always exact repeats. Equal values may be shown once. About 83,000 compounds went through this panel and 20% of them were active in at least one assay; those are over-represented in the sample as a whole.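 Values shown are percent growth following 48 h exposure of cells in 96-well plates to a single concentration of compound; below 10 was considered active.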 The source made the active and inactive calls.

Assays:
Test in all cases: NCI-60 one-dose screen, 48 h (100 = growth as untreated, 0 = no growth, -100 = all killed)
SK-MEL-2 melanoma = system: SK-MEL-2 melanoma
EKVX NSCLC = conditions: 10 µM unless noted
SN12C renal = system: SN12C renal
UO-31 renal = system: UO-31 renal
TK-10 renal = system: TK-10 renal
ACHN renal = conditions: 10 µM unless noted
CAKI-1 renal = conditions: 10 µM unless noted
A498 renal = system: A498 renal
CCRF-CEM leukemia = system: CCRF-CEM leukemia
MOLT-4 leukemia = system: MOLT-4 leukemia
SR leukemia = system: SR leukemia
RPMI-8226 leukemia = system: RPMI-8226 leukemia
OVCAR-8 ovarian = system: OVCAR-8 ovarian
OVCAR-5 ovarian = conditions: 10 µM unless noted
OVCAR-4 ovarian = system: OVCAR-4 ovarian
SK-OV-3 ovarian = system: SK-OV-3 ovarian
IGROV1 ovarian = system: IGROV1 ovarian
OVCAR-3 ovarian = system: OVCAR-3 ovarian
HS 578T breast = system: HS 578T breast
NCI/ADR-RES ovarian = system: NCI/ADR-RES ovarian

Measured: growth

O=c1c2ccccc2nc2n1Cc1nc3ccccc3c(=O)n1C2
inactive: SK-MEL-2 melanoma; 10 µM unless noted 103% and 119% | EKVX NSCLC 90.9% and 104% | SN12C renal; 10 µM unless noted 96.9% and 102% | UO-31 renal; 10 µM unless noted 81.2% and 92.6% | TK-10 renal; 10 µM unless noted 107% and 102% | ACHN renal 95.6% and 102% | CAKI-1 renal 93.5% | A498 renal; 10 µM unless noted 93.9% and 103% | CCRF-CEM leukemia; 10 µM unless noted 96.2% and 112% | MOLT-4 leukemia; 10 µM unless noted 99.4% and 30.7% | SR leukemia; 10 µM unless noted 85.9% | RPMI-8226 leukemia; 10 µM unless noted 93% and 102% | OVCAR-8 ovarian; 10 µM unless noted 112% and 110% | OVCAR-5 ovarian 101% and 102% | OVCAR-4 ovarian; 10 µM unless noted 95.2% and 108% | SK-OV-3 ovarian; 10 µM unless noted 112% and 110% | IGROV1 ovarian; 10 µM unless noted 88% and 106% | OVCAR-3 ovarian; 10 µM unless noted 92.6% and 112% | HS 578T breast; 10 µM unless noted 91.7% and 114% | NCI/ADR-RES ovarian; 10 µM unless noted 102% and 105%

CCN(CC)CCCC(C)Nc1ccnc2cc(Oc3ccccc3)ccc12 (stereo unspecified)
-53.5% (active) and 63.2% (inactive): IGROV1 ovarian; 10 µM unless noted
9.09% (active) and 33.9% (inactive): SR leukemia; 10 µM unless noted
inactive: SK-MEL-2 melanoma; 10 µM unless noted 115% | EKVX NSCLC 83.7% and 74.9% | SN12C renal; 10 µM unless noted 71.2% and 74.4% | UO-31 renal; 10 µM unless noted 49.2% and 50.6% | TK-10 renal; 10 µM unless noted 91.3% | ACHN renal 73.6% and 80.6% | CAKI-1 renal 68.8% | A498 renal; 10 µM unless noted 59.1% and 55.4% | CCRF-CEM leukemia; 10 µM unless noted 65.5% and 56% | MOLT-4 leukemia; 10 µM unless noted 65.1% and 80.7% | RPMI-8226 leukemia; 10 µM unless noted 68.6% | OVCAR-8 ovarian; 10 µM unless noted 63.1% and 77.7% | OVCAR-5 ovarian 82.7% and 90.8% | OVCAR-4 ovarian; 10 µM unless noted 75.2% and 92.9% | SK-OV-3 ovarian; 10 µM unless noted 91.2% and 97.2% | OVCAR-3 ovarian; 10 µM unless noted 83.4% and 85.8% | HS 578T breast; 10 µM unless noted 69% | NCI/ADR-RES ovarian; 10 µM unless noted 102% and 96.9%

Cc1cccc(/C=C\C(=O)c2ccccc2)c1
42.8% (inactive) and -0.91% (active): SR leukemia; 10 µM unless noted
inactive: SK-MEL-2 melanoma; 10 µM unless noted 100% and 103% | EKVX NSCLC 97.8% and 101% | SN12C renal; 10 µM unless noted 89.7% and 102% | UO-31 renal; 10 µM unless noted 67.3% and 82.2% | TK-10 renal; 10 µM unless noted 86.9% and 96.3% | ACHN renal 124% and 110% | CAKI-1 renal 92.8% and 95.1% | A498 renal; 10 µM unless noted 95.2% and 68.2% | CCRF-CEM leukemia; 10 µM unless noted 78.9% and 64.5% | MOLT-4 leukemia; 10 µM unless noted 91.5% and 49.1% | RPMI-8226 leukemia; 10 µM unless noted 26% | OVCAR-8 ovarian; 10 µM unless noted 93.9% and 101% | OVCAR-5 ovarian 104% and 103% | OVCAR-4 ovarian; 10 µM unless noted 93.3% and 113% | SK-OV-3 ovarian; 10 µM unless noted 101% | IGROV1 ovarian; 10 µM unless noted 91.6% | OVCAR-3 ovarian; 10 µM unless noted 98.8% and 101% | HS 578T breast; 10 µM unless noted 112% and 104% | NCI/ADR-RES ovarian; 10 µM unless noted 97% and 101%

Cc1ccc(S(=O)(=O)NCN2C(=O)c3ccccc3C2=O)cc1
inactive: SK-MEL-2 melanoma; 10 µM unless noted 106% | EKVX NSCLC 119% | SN12C renal; 10 µM unless noted 98% | UO-31 renal; 10 µM unless noted 92.3% | TK-10 renal; 10 µM unless noted 108% | ACHN renal 108% | CAKI-1 renal 95.1% | A498 renal; 10 µM unless noted 111% | CCRF-CEM leukemia; 10 µM unless noted 91% | MOLT-4 leukemia; 10 µM unless noted 93.6% | SR leukemia; 10 µM unless noted 101% | RPMI-8226 leukemia; 10 µM unless noted 103% | OVCAR-8 ovarian; 10 µM unless noted 108% | OVCAR-5 ovarian 110% | OVCAR-4 ovarian; 10 µM unless noted 96.7% | SK-OV-3 ovarian; 10 µM unless noted 98.4% | IGROV1 ovarian; 10 µM unless noted 107% | OVCAR-3 ovarian; 10 µM unless noted 113% | HS 578T breast; 10 µM unless noted 108%

O=C(O)c1sccc1O
active: SK-MEL-2 melanoma; 100 µM 8.51% | SR leukemia; 100 µM 4.33%
inactive: SK-MEL-2 melanoma; 10 µM 87.2% | SN12C renal; 10 µM 76.3% | SN12C renal; 100 µM 35.7% | UO-31 renal; 10 µM 48.1% | UO-31 renal; 100 µM 26.7% | TK-10 renal; 10 µM 133% | TK-10 renal; 100 µM 68.8% | ACHN renal 70.7% | A498 renal; 10 µM 89.1% | A498 renal; 100 µM 46.2% | CCRF-CEM leukemia; 10 µM 47.7% | CCRF-CEM leukemia; 100 µM 15.1% | MOLT-4 leukemia; 10 µM 46.1% | MOLT-4 leukemia; 100 µM 17.4% | SR leukemia; 10 µM 67.7% | RPMI-8226 leukemia; 10 µM 71.4% | RPMI-8226 leukemia; 100 µM 16% | OVCAR-8 ovarian; 10 µM 82.4% | OVCAR-8 ovarian; 100 µM 37.8% | OVCAR-4 ovarian; 10 µM 76.5% | OVCAR-4 ovarian; 100 µM 29.9% | SK-OV-3 ovarian; 10 µM 84.5% | SK-OV-3 ovarian; 100 µM 80.9% | IGROV1 ovarian; 10 µM 74.7% | IGROV1 ovarian; 100 µM 36% | OVCAR-3 ovarian; 10 µM 75.1% | OVCAR-3 ovarian; 100 µM 11.1% | HS 578T breast; 10 µM 65.6% | HS 578T breast; 100 µM 19.5% | NCI/ADR-RES ovarian; 10 µM 81.5% | NCI/ADR-RES ovarian; 100 µM 36%

O[C@H](c1cc(C(F)(F)F)nc2c(C(F)(F)F)cccc12)[C@@H]1CCCCN1
inactive: SK-MEL-2 melanoma; 10 µM unless noted 73.6% and 52.5% | EKVX NSCLC 65.5% and 82.8% | SN12C renal; 10 µM unless noted 65.9% and 55.1% | UO-31 renal; 10 µM unless noted 50.5% and 31.7% | TK-10 renal; 10 µM unless noted 56.9% and 63.8% | ACHN renal 40.1% and 45.8% | CAKI-1 renal 72.7% and 50.9% | A498 renal; 10 µM unless noted 67% and 52% | CCRF-CEM leukemia; 10 µM unless noted 76.5% and 71.6% | MOLT-4 leukemia; 10 µM unless noted 32.7% | SR leukemia; 10 µM unless noted 11.7% | RPMI-8226 leukemia; 10 µM unless noted 70.1% and 79.2% | OVCAR-8 ovarian; 10 µM unless noted 80.3% and 64.2% | OVCAR-5 ovarian 79.5% and 69.3% | OVCAR-4 ovarian; 10 µM unless noted 69.7% and 59.8% | SK-OV-3 ovarian; 10 µM unless noted 79.1% and 74.6% | IGROV1 ovarian; 10 µM unless noted 47.8% and 46.4% | OVCAR-3 ovarian; 10 µM unless noted 68.1% and 55% | HS 578T breast; 10 µM unless noted 66.3% and 63%

O=C(CN1CCOCC1)N1CCOCC1
inactive: SK-MEL-2 melanoma; 10 µM unless noted 109% | EKVX NSCLC 117% and 84% | SN12C renal; 10 µM unless noted 95.9% and 97.7% | UO-31 renal; 10 µM unless noted 68% and 80% | TK-10 renal; 10 µM unless noted 96.8% and 104% | ACHN renal 108% and 98.9% | CAKI-1 renal 105% and 88.3% | A498 renal; 10 µM unless noted 108% | CCRF-CEM leukemia; 10 µM unless noted 106% | MOLT-4 leukemia; 10 µM unless noted 97.9% and 103% | SR leukemia; 10 µM unless noted 94.5% and 97.8% | RPMI-8226 leukemia; 10 µM unless noted 96.3% and 106% | OVCAR-8 ovarian; 10 µM unless noted 109% and 104% | OVCAR-5 ovarian 115% and 91.5% | OVCAR-4 ovarian; 10 µM unless noted 113% and 114% | SK-OV-3 ovarian; 10 µM unless noted 110% and 96.3% | IGROV1 ovarian; 10 µM unless noted 117% and 115% | OVCAR-3 ovarian; 10 µM unless noted 115% and 128% | HS 578T breast; 10 µM unless noted 111% and 106% | NCI/ADR-RES ovarian; 10 µM unless noted 107% and 114%

CN1CCN(Cc2occc(=O)c2O)CCN(C)CCN(Cc2occc(=O)c2O)CC1
inactive: SK-MEL-2 melanoma; 10 µM unless noted 105% and 64.9% | EKVX NSCLC 104% and 62.8% | SN12C renal; 10 µM unless noted 87.9% and 82.7% | UO-31 renal; 10 µM unless noted 92.2% and 66.6% | TK-10 renal; 10 µM unless noted 100% and 65.2% | ACHN renal 106% and 94% | CAKI-1 renal 99.7% and 42.1% | A498 renal; 10 µM unless noted 95.8% and 13% | CCRF-CEM leukemia; 10 µM unless noted 91.5% and 49% | MOLT-4 leukemia; 10 µM unless noted 97.2% and 47.9% | SR leukemia; 10 µM unless noted 79.5% and 31.1% | RPMI-8226 leukemia; 10 µM unless noted 97.2% and 29.5% | OVCAR-8 ovarian; 10 µM unless noted 98.8% and 64.2% | OVCAR-5 ovarian 104% and 72.1% | OVCAR-4 ovarian; 10 µM unless noted 102% and 77% | SK-OV-3 ovarian; 10 µM unless noted 91% and 49.5% | IGROV1 ovarian; 10 µM unless noted 96.3% and 54% | OVCAR-3 ovarian; 10 µM unless noted 117% and 28.6% | HS 578T breast; 10 µM unless noted 90.4% and 84.2% | NCI/ADR-RES ovarian; 10 µM unless noted 105% and 78.7%
